Measured values taken from PubChem BioAssay AID1159580 (chemical genetic matrix, 2015).
Screen size: about 5,500 compounds; about 2,000 (36%) were called active. Another 18% or so got no clear call; they are omitted. Rule as the data show it: active = normalized growth mostly below about 0.91 (no sharp cut-off); inconclusive = no clear call, values can overlap the other calls; inactive = mostly above about 0.92. The list shows a part of the results.

Assay: chemical genetic growth profiling, strain panel (AID 1159580);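 also: tested at 20 µM; growth read once vehicle control cultures reached saturation at 30 °C; 1 = growth at the plate median or of vehicle wells; lower values mean less growth of the strain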
Conditions: growth OD

Measured: normalized growth

c1ccc2[nH]c(-c3cscn3)nc2c1
active: S. cerevisiae deletion strains, locus YML124C, strain tub3, stronger effect = lower value 0.636 | S. cerevisiae deletion strains, locus YNL153C, strain GIM3, stronger effect = lower value 0.0845 | S. cerevisiae deletion strains, locus YPL241C, strain CIN2, stronger effect = lower value 0.0871
inactive: S. cerevisiae deletion strains, locus YKL068W, stronger effect = lower value 1 | S. cerevisiae deletion strains, locus YKL085W, strain MDH1 (second series), stronger effect = lower value 0.996 | S. cerevisiae deletion strains, locus YKL085W, strain MDH1, stronger effect = lower value 0.996 | S. cerevisiae deletion strains, locus YKL160W, strain elf1, stronger effect = lower value 1.01 | S. cerevisiae deletion strains, locus YKL190W, strain CNB1, stronger effect = lower value 0.993 | S. cerevisiae deletion strains, locus YKR001C, strain vps1, stronger effect = lower value 0.976 | S. cerevisiae deletion strains, locus YKR026C, strain gcn3, stronger effect = lower value 1.02 | S. cerevisiae deletion strains, locus YKR091W, strain srl3, stronger effect = lower value 1.01 | S. cerevisiae deletion strains, locus YLL001W, strain dnm1, stronger effect = lower value 1 | S. cerevisiae deletion strains, locus YLL026W, stronger effect = lower value 1.01 | S. cerevisiae deletion strains, locus YLL041C, strain sdh2, stronger effect = lower value 1.02 | S. cerevisiae deletion strains, locus YLR027C, strain aat2, stronger effect = lower value 1.01 | S. cerevisiae deletion strains, locus YLR039C, strain RIC1, stronger effect = lower value 0.963 | S. cerevisiae deletion strains, locus YLR058C, strain SHM2, stronger effect = lower value 0.997 | S. cerevisiae deletion strains, locus YLR102C, strain apc9, stronger effect = lower value 1.01 | S. cerevisiae deletion strains, locus YLR113W, strain HOG1, stronger effect = lower value 0.985 | S. cerevisiae deletion strains, locus YLR221C, strain rsa3, stronger effect = lower value 0.97 | S. cerevisiae deletion strains, locus YLR258W, strain gsy2, stronger effect = lower value 0.968 | S. cerevisiae deletion strains, locus YLR262C, strain YPT6 (second series), stronger effect = lower value 0.95 | S. cerevisiae deletion strains, locus YLR262C, strain YPT6, stronger effect = lower value 0.968 | S. cerevisiae deletion strains, locus YLR268W, strain sec22, stronger effect = lower value 0.945 | S. cerevisiae deletion strains, locus YLR320W, strain mms22, stronger effect = lower value 0.899 | S. cerevisiae deletion strains, locus YLR330W, strain CHS5, stronger effect = lower value 0.995 | S. cerevisiae deletion strains, locus YLR342W, strain FKS1 (second series), stronger effect = lower value 1.01 | S. cerevisiae deletion strains, locus YLR342W, strain FKS1, stronger effect = lower value 1 | S. cerevisiae deletion strains, locus YLR357W, strain rsc2, stronger effect = lower value 0.984 | S. cerevisiae deletion strains, locus YLR370C, strain arc18, stronger effect = lower value 0.975 | S. cerevisiae deletion strains, locus YLR371W, strain rom2, stronger effect = lower value 1.02 | S. cerevisiae deletion strains, locus YLR384C, strain iki3, stronger effect = lower value 1.01 | S. cerevisiae deletion strains, locus YLR418C, strain cdc73, stronger effect = lower value 0.979 | S. cerevisiae deletion strains, locus YML016C, strain PPZ1, stronger effect = lower value 0.997 | S. cerevisiae deletion strains, locus YML032C, strain rad52, stronger effect = lower value 0.979 | S. cerevisiae deletion strains, locus YML120C, strain ndi1, stronger effect = lower value 1 | S. cerevisiae deletion strains, locus YMR058W, strain fet3, stronger effect = lower value 0.993 | S. cerevisiae deletion strains, locus YMR078C, strain ctf18, stronger effect = lower value 1 | S. cerevisiae deletion strains, locus YMR125W, strain sto1, stronger effect = lower value 1.04 | S. cerevisiae deletion strains, locus YMR129W, stronger effect = lower value 1.01 | S. cerevisiae deletion strains, locus YMR205C, strain PFK2, stronger effect = lower value 0.982 | S. cerevisiae deletion strains, locus YMR223W, strain ubp8, stronger effect = lower value 1.02 | S. cerevisiae deletion strains, locus YMR231W, strain pep5, stronger effect = lower value 1.02 | S. cerevisiae deletion strains, locus YMR263W, strain SAP30, stronger effect = lower value 0.973 | S. cerevisiae deletion strains, locus YMR307W, strain GAS1, stronger effect = lower value 0.928 | S. cerevisiae deletion strains, locus YNL067W, strain RPL9B, stronger effect = lower value 0.961 | S. cerevisiae deletion strains, locus YNL071W, strain lat1, stronger effect = lower value 0.954 | S. cerevisiae deletion strains, locus YNL128W, strain TEP1, stronger effect = lower value 1.01 | S. cerevisiae deletion strains, locus YNL183C, strain NPR1, stronger effect = lower value 0.927 | S. cerevisiae deletion strains, locus YNL209W, strain ssb2, stronger effect = lower value 0.984 | S. cerevisiae deletion strains, locus YNL233W, strain BNI4, stronger effect = lower value 0.958 | S. cerevisiae deletion strains, locus YNL248C, strain rpa49, stronger effect = lower value 1.01 | S. cerevisiae deletion strains, locus YNL250W, strain rad50, stronger effect = lower value 1.04 | S. cerevisiae deletion strains, locus YNL271C, strain bni1, stronger effect = lower value 1 | S. cerevisiae deletion strains, locus YNL298W, strain CLA4, stronger effect = lower value 1.01 | S. cerevisiae deletion strains, locus YNL307C, strain MCK1, stronger effect = lower value 1 | S. cerevisiae deletion strains, locus YNL322C, strain KRE1 (second series), stronger effect = lower value 0.991 | S. cerevisiae deletion strains, locus YNL322C, strain KRE1, stronger effect = lower value 0.987 | S. cerevisiae deletion strains, locus YNR049C, strain mso1, stronger effect = lower value 1.01 | S. cerevisiae deletion strains, locus YNR052C, strain pop2, stronger effect = lower value 0.983 | S. cerevisiae deletion strains, locus YOL012C, strain htz1 2.38 | S. cerevisiae deletion strains, locus YOL147C, strain pex11, stronger effect = lower value 1.01 | S. cerevisiae deletion strains, locus YOR001W, strain rrp6, stronger effect = lower value 1 | S. cerevisiae deletion strains, locus YOR061W, strain CKA2, stronger effect = lower value 0.996 | S. cerevisiae deletion strains, locus YOR069W, strain VPS5, stronger effect = lower value 1 | S. cerevisiae deletion strains, locus YOR070C, strain gyp1, stronger effect = lower value 0.991 | S. cerevisiae deletion strains, locus YOR080W, strain dia2, stronger effect = lower value 1.01 | S. cerevisiae deletion strains, locus YOR083W, strain WHI5, stronger effect = lower value 0.977 | S. cerevisiae deletion strains, locus YOR106W, strain vam3, stronger effect = lower value 1.03 | S. cerevisiae deletion strains, locus YOR136W, strain idh2, stronger effect = lower value 0.995 | S. cerevisiae deletion strains, locus YOR144C, strain elg1, stronger effect = lower value 1.02 | S. cerevisiae deletion strains, locus YOR184W, strain ser1, stronger effect = lower value 0.932 | S. cerevisiae deletion strains, locus YOR231W, strain MKK1, stronger effect = lower value 1 | S. cerevisiae deletion strains, locus YOR265W, strain rbl2, stronger effect = lower value 0.997 | S. cerevisiae deletion strains, locus YOR270C, strain vph1, stronger effect = lower value 0.961 | S. cerevisiae deletion strains, locus YOR290C, strain snf2, stronger effect = lower value 0.944 | S. cerevisiae deletion strains, locus YOR316C, strain cot1, stronger effect = lower value 0.998 | S. cerevisiae deletion strains, locus YPL051W, strain arl3, stronger effect = lower value 0.991 | S. cerevisiae deletion strains, locus YPL078C, strain atp4, stronger effect = lower value 0.995 | S. cerevisiae deletion strains, locus YPL106C, strain sse1, stronger effect = lower value 1.08 | S. cerevisiae deletion strains, locus YPL240C, strain hsp82, stronger effect = lower value 0.997 | S. cerevisiae deletion strains, locus YPL256C, strain CLN2, stronger effect = lower value 0.957 | S. cerevisiae deletion strains, locus YPR119W, strain clb2, stronger effect = lower value 1.01 | S. cerevisiae deletion strains, locus YPR141C, strain kar3, stronger effect = lower value 1.01 | S. cerevisiae deletion strains, locus YPR163C, strain tif3, stronger effect = lower value 1 | S. cerevisiae deletion strains, locus YPR167C, strain met16, stronger effect = lower value 1 | S. cerevisiae deletion strains, strain wtn01, stronger effect = lower value 0.977 | S. cerevisiae strains, strain wild type, stronger effect = lower value 0.995
